Records with an inconclusive call do not appear. Entries that show only a call come without a potency. Active and inactive are the calls of the source. The call rests on the fitted dose curve; in most records, active means well fitted cell-killing curve with a large enough effect; inconclusive means small, poorly fitted or top-dose-only effect, or effect the other way; inactive means flat fitted curve, though single readings scatter.

A short description of this assay: Compound cytotoxicity measured by an ATP content assay as a counter-screen for lead compounds in human astrocytes. The settings on record: human astrocytes viability, ATP luminescence; series mostly up to 46.1 µM. The protocol:
National Center for Advancing Translational Sciences [NCATS] Johns Hopkins University School of Medicine Florida State University Assay Overview: Many compounds can cause cytotoxicity at high compound concentrations. […] The compound cytotoxicity may also cause side effects or toxicity in human. Thus, the compound cytotoxicity needs to be measured in each cell type and each compound incubation time - same as these in the compound screening assay. The compound cytotoxicity can be measured by cell viability assays such as the ATP content assay. We use an ATP content assay kit for cell viability measurement. It measures ATP content (level) in human astrocytes using a luminescence readout that is proportional to viable cell numbers. Decrease in the luminescence signal after the compound treatment indicates reduced cell viability and cell death caused by compound treatment.
Assay Protocol Summary: The medium for astrocytes contains AM basal medium (ScienCell, Cat.# 1801), AGS (ScienCell, Cat.# 1801), 10% FBS, and 1% Pen/Strep. The ATP content assay kit (PerkinElmer, Cat.# 6016731) was used to determine cell viability. The reagent was reconstituted and prepared as described by the manufacturer. Cells were seeded in 384- or 1536-well assay plates and cultured at 37 C with 5% CO2 for 16 to 20 hours. The typical cell seeding density in the 1536-well plate assay is 350 cells/well in 3 ul medium for astrocytes in the tissue cultured treated/PDL coated plates. Compounds were added to cells and incubated for a specific time such as 6, 24, or 72 hours before addition of the reagent mixture of the ATP content assay kit at 1:1 ratio. After incubation at room temperature for 10 minutes, the luminescence intensity in assay plates was measured using a ViewLux plate reader (PerkinElmer). […] The percentage inhibitions of the decreased cell viability by small molecules were then calculated that indicate compound cytotoxicity.
For orientation: The purpose of a counterscreen is to sort out artefacts and off-target activity.
As to `CCOCCOC(=O)/C=C/c1ccc(OC)cc1`, the Potency entry is “inactive”.
Then `C[C@@H](N)c1ccc(C(=O)Nc2ccnc3[nH]ccc23)cc1`, with “inactive”; and `O=c1[nH]nc(Sc2ncc([N+](=O)[O-])s2)n1-c1ccc2c(c1)OCCO2`, with 1.23 µM (active); and `O[C@@H](COc1cccc2ncccc12)CN1CCN(C2c3ccccc3[C@@H]3[C@H](c4ccccc42)C3(F)F)CC1` (stereo not given in full), with “inactive”.
Then `O=C(O)c1cccc(-c2noc(-c3ccccc3F)n2)c1`, with 5.48 µM (active).
With `CC(C(=O)O)c1ccc(C(=O)c2cccs2)cc1` (stereo not given), the Potency result was “inactive”.
Then `C[C@H](NC(=O)C(=O)Nc1ccccc1C(C)(C)C)C(=O)N[C@@H](CC(=O)O)C(=O)COc1c(F)c(F)cc(F)c1F`, with “inactive”.
Turning to `O=C(O)[C@@H](c1ccc(OCc2ccc3ccccc3n2)cc1)C1CCCC1`, the Potency result is “inactive”.
For the compound `CC[C@@]1(O)C[C@H](O[C@H]2C[C@H](N(C)C)[C@H](O[C@H]3C[C@H](O)[C@H](O[C@H]4CCC(=O)[C@H](C)O4)[C@H](C)O3)[C@H](C)O2)c2c(cc3c(c2O)C(=O)c2c(O)cccc2C3=O)[C@@H]1C(=O)OC`, the Potency entry is “inactive”.
Then `c1ccc(CCNc2nc(-c3ccccc3)cs2)cc1`, with “inactive”; and `O=C(/C=C/c1ccccc1)NCCO`, with “inactive”; and `O=C(Oc1ccccc1)c1cccc(C(=O)Oc2ccccc2)c1`, with “inactive”.
`CN(C)c1ccc(N=NS(=O)(=O)O)cc1`: the Potency entry is “inactive”.
For the compound `CN1CC(=O)N/C1=N/C(=O)Nc1cccc(Cl)c1`, the Potency result is “inactive”.
Consider `CCCCCNC(=O)N1CCC(CN(Cc2ccc(Cl)cc2)Cc2ccc([N+](=O)[O-])s2)C1` (stereo not given), for which the Potency entry was “inactive”.
As for `Nc1ccc(N=Nc2ccccc2)c(N)n1`, the Potency result is “inactive”.
On to `Nc1ncnc2c1ncn2[C@@H]1O[C@@H](CO)[C@H](O)[C@H]1O`, for which the Potency result is “inactive”.
Take `O=C1C(Cl)=C(NCCN2CCOCC2)C(=O)c2ncccc21`: the Potency is 7.74 µM (active).
As to `CC(C)OC(=O)CCCC=CC[C@@H]1[C@H](C=C[C@@H](O)COc2cccc(C(F)(F)F)c2)[C@H](O)C[C@@H]1O`, the Potency result was “inactive”.
For the compound `Cc1cc(O)c2c(c1)C(=O)c1cc(O)cc(O)c1C2=O`, the Potency result is “inactive”.
`Cc1ccc(O)c(N=Nc2ccccc2)n1`: the Potency is 4.35 µM (active).
Then `CCCCCCCC/C=C/C(=O)O`, with “inactive”.
Take `CC(=C(CCOC(=O)C(C)C)SSC(CCOC(=O)C(C)C)=C(C)N(C=O)Cc1cnc(C)nc1N)N(C=O)Cc1cnc(C)nc1N`: the Potency entry was “inactive”.
For the compound `Cc1[nH]c(C=C2C(=O)Nc3ccccc32)c(C)c1CCC(=O)O`, the Potency result is “inactive”.
Then `O=c1cc(-c2ccccc2)oc2cc(O)cc(O)c12`, with “inactive”.
On to `CCOC1OC(=O)C[C@H]1NC(=O)[C@@H]1CCCN1C(=O)[C@@H](NC(=O)c1ccc(N)c(Cl)c1)C(C)(C)C` (stereo not given in full), for which the Potency entry was “inactive”.
Then `O=C(O)Cc1ccc(-c2ccccc2)cc1`, with “inactive”; and `CC=CC[C@@H](C)C(=O)[C@H]1C(=O)N[C@@H](C(C)C)C(=O)N(C)CC(=O)N(C)[C@@H](CC(C)C)C(=O)N[C@@H](C(C)C)C(=O)N(C)[C@@H](CC(C)C)C(=O)N[C@@H](C)C(=O)N[C@H](C)C(=O)N(C)[C@@H](CC(C)C)C(=O)N(C)[C@@H](CC(C)C)C(=O)N(C)[C@@H](C(C)C)C(=O)N1C`, with “inactive”; and `O=C1c2ccccc2-[n+]2ccc3c([nH]c4ccccc43)c21`, with 4.35 µM (active).
Then `Cc1ccc(O)c(-n2nc3ccccc3n2)c1`, with “inactive”; and `COc1ccc(CC2=NN3C([C@@H](CCc4ccccc4)[C@@H](C)O)=NC(C)C3C(=O)N2)cc1OC` (stereo not given in full), with “inactive”.
Regarding `O=S(=O)(O)CCSSCCS(=O)(=O)O`, the Potency result is “inactive”.
For `O=C(O)[C@H](CC(=O)N1C[C@@H]2CCCC[C@H]2C1)Cc1ccccc1`, the Potency result is “inactive”.
Consider `CCCS(=O)c1ccc2nc(NC(=O)OC)[nH]c2c1` (stereo not given), for which the Potency result was “inactive”.
Then `N[C@H](CSC(c1ccccc1)(c1ccccc1)c1ccccc1)C(=O)O`, with “inactive”; and `CC[C@]1(O)C[C@H]2CN(CCc3c([nH]c4ccccc34)[C@@](C(=O)OC)(c3cc4c(cc3OC)N(C=O)[C@H]3[C@@](O)(C(=O)OC)[C@H](OC(C)=O)[C@]5(CC)C=CCN6CC[C@]43[C@@H]65)C2)C1`, with “inactive”.
For the compound `O=c1cc(-c2ccccc2)oc2cc(O)c(O)c(O)c12`, the Potency result was “inactive”.
Regarding `Cc1c(NC(=O)c2ccc(C(C)(C)C)cc2)cccc1-c1cn(C)c(=O)c(Nc2ccc(C(=O)N3CCOCC3)cc2)n1`, the Potency result was “inactive”.
In the case of `O=C(O)c1ccccc1Nc1cccc(C(F)(F)F)c1`, the Potency entry is “inactive”.
On to `Cc1oncc1C(=O)Nc1ccc(C(F)(F)F)cc1`, for which the Potency result was “inactive”.

(Values after PubChem BioAssay AID1224861 (National Center for Advancing Translational Sciences (NCATS), 2016).)
